Test [1] concerns the target T1, Muscle, skeletal receptor tyrosine-protein kinase (Homo sapiens) (UniProt O15146).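 Also: reported value is the mean percent inhibition of MuSK kinase.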
T1 sequence (whole entry): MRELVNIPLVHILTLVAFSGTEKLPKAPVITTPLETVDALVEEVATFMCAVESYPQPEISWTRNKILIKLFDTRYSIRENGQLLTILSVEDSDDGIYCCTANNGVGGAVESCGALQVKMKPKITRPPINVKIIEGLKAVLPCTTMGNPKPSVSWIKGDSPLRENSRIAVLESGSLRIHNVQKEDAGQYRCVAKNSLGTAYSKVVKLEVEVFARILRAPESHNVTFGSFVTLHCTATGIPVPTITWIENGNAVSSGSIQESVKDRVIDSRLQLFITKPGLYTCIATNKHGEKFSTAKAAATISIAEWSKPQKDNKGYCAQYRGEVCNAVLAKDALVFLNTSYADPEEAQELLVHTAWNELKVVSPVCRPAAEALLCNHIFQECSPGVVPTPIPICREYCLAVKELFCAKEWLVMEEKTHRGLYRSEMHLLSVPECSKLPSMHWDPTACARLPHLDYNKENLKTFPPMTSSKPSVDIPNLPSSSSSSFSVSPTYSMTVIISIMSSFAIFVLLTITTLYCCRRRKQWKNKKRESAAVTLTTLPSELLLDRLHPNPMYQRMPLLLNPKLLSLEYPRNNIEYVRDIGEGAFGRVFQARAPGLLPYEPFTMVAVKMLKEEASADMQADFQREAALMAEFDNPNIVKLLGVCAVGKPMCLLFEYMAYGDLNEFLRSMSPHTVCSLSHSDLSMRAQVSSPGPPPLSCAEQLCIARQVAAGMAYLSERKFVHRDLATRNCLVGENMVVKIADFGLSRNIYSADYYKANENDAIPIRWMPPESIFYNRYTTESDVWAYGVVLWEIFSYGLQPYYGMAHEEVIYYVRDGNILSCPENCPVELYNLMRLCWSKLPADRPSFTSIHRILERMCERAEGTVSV
The conditions noted are these: at 1 µM.

In test [2] the target is Platelet-derived growth factor receptor alpha (Homo sapiens) (UniProt P16234). The conditions noted are these: at 0.1 µM.
Platelet-derived growth factor receptor alpha (Homo sapiens), sequence (P16234 whole entry): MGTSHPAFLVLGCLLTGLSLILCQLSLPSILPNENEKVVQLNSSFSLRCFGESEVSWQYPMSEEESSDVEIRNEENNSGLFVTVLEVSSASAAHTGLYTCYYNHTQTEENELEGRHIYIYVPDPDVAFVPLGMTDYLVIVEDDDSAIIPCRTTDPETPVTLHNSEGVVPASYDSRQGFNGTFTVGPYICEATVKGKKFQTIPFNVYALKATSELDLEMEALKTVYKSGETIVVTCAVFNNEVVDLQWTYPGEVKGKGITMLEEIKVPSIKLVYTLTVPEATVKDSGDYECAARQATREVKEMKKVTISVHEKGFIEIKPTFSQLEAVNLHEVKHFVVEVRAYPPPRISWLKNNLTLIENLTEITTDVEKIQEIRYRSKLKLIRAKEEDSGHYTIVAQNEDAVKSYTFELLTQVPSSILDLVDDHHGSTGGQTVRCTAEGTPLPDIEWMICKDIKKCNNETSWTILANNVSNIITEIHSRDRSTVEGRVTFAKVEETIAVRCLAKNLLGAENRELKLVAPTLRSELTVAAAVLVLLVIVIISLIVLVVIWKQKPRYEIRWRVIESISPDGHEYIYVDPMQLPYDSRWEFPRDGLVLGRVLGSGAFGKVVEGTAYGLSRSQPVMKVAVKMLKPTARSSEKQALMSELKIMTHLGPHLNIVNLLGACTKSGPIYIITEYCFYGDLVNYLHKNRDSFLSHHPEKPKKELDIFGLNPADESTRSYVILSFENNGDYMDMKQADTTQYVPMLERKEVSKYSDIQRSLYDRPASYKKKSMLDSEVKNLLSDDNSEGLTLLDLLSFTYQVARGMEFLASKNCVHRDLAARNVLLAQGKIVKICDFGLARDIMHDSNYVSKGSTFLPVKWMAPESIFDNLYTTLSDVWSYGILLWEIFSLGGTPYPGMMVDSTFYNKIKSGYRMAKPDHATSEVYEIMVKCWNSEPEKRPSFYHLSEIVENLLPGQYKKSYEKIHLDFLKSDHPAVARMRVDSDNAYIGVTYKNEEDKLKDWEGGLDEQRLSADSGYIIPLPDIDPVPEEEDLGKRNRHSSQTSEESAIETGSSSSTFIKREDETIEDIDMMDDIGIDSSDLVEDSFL
For test [3] the target is unchanged. The conditions noted are these: at 1 µM.
Test [4] concerns Platelet-derived growth factor receptor alpha (Homo sapiens), P16234 [D842V]. The conditions noted are these: at 0.1 µM.
Test [5] has the same test system. The conditions noted are these: at 1 µM.
The subject of test [6] is Platelet-derived growth factor receptor alpha (Homo sapiens), P16234 [T674I]. The conditions noted are these: at 0.1 µM.
For test [7] the test system is unchanged. The conditions noted are these: at 1 µM.
Test [8] relates to Platelet-derived growth factor receptor alpha (Homo sapiens), P16234 [V561D]. The conditions noted are these: at 0.1 µM.
Platelet-derived growth factor receptor alpha (Homo sapiens), P16234 [V561D], sequence (P16234 whole entry V561D): as the sequence (P16234 whole entry) above, with V561D counted along it
For test [9] the test system is unchanged. The conditions noted are these: at 1 µM.
Test [10] has as its target Platelet-derived growth factor receptor beta (Homo sapiens) (UniProt P09619). The conditions noted are these: at 0.1 µM.
Test [11] has the same target. The conditions noted are these: at 1 µM.
The target in test [12] is Tyrosine-protein kinase FRK (Homo sapiens) (UniProt P42685). The conditions noted are these: at 0.1 µM.
Tyrosine-protein kinase FRK (Homo sapiens), sequence (P42685 whole entry): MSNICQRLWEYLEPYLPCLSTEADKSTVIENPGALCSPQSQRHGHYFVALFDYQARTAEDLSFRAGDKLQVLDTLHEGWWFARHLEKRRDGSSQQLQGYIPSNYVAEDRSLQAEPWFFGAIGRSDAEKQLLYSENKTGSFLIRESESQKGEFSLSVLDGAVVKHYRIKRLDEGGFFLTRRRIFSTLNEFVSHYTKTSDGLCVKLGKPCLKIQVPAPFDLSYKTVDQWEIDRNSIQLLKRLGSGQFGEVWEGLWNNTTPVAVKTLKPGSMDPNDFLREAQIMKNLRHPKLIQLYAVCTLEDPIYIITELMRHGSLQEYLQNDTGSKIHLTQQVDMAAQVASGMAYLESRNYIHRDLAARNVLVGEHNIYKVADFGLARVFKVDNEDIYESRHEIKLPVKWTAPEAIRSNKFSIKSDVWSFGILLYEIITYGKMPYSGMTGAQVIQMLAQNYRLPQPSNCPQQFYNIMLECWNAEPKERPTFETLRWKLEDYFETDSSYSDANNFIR
The target is the same in test [13]. The conditions noted are these: at 1 µM.
In test [14] the target is Protein-tyrosine kinase 2-beta (Homo sapiens) (UniProt Q14289). The conditions noted are these: at 0.1 µM.
Test [15] shares this target. The conditions noted are these: at 1 µM.
For test [16], the target named is Proto-oncogene tyrosine-protein kinase receptor Ret (Homo sapiens) (UniProt P07949). The conditions noted are these: at 0.1 µM.
For test [17] the target is unchanged. The conditions noted are these: at 1 µM.
Test [18] concerns Proto-oncogene tyrosine-protein kinase receptor Ret (Homo sapiens), P07949 [V804L]. The conditions noted are these: at 0.1 µM.
Test [19] has the same test system. The conditions noted are these: at 1 µM.
Test [20] concerns Proto-oncogene tyrosine-protein kinase receptor Ret (Homo sapiens), P07949 [Y791F]. The conditions noted are these: at 0.1 µM.
Proto-oncogene tyrosine-protein kinase receptor Ret (Homo sapiens), P07949 [Y791F], sequence (P07949 whole entry Y791F): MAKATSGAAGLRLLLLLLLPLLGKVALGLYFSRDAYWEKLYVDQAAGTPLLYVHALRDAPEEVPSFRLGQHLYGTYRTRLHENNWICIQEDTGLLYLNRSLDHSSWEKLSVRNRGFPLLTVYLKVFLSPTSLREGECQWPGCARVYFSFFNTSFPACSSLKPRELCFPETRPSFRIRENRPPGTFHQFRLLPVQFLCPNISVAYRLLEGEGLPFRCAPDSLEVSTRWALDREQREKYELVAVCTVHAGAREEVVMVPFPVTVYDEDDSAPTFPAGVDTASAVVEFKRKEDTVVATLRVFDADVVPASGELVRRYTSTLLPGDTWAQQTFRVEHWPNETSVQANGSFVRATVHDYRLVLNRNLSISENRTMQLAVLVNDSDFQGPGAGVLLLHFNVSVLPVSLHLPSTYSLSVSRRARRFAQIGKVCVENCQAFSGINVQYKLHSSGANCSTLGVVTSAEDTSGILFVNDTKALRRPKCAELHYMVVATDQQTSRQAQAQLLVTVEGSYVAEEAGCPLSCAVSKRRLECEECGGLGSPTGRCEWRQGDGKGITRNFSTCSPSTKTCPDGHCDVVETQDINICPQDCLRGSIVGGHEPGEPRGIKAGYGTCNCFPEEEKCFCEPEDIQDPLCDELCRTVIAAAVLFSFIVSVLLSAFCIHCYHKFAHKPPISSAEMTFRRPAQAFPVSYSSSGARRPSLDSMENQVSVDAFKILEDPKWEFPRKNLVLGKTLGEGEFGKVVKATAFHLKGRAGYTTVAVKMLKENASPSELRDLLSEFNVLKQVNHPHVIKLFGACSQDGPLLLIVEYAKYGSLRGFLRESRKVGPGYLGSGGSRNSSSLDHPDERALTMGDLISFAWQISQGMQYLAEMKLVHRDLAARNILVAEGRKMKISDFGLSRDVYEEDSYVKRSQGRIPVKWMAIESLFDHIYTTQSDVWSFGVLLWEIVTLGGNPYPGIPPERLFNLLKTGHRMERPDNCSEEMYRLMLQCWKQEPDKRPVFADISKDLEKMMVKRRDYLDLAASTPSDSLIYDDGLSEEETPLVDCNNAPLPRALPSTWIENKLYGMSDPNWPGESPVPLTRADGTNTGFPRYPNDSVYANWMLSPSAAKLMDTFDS

Eight compounds from ChEMBL document CHEMBL1961873, “Compounds: GSK PKIS; Assays: Nanosyn kinase panel” (2012) can be followed below.

Broadly, the inhibition is the change of the read-out against control, counted positive when it falls.

Where “and” joins values, the source holds several entries; their conditions need not be identical. Equal values may be shown once.

Platelet-derived growth factor receptor beta (Homo sapiens), sequence (P09619 whole entry): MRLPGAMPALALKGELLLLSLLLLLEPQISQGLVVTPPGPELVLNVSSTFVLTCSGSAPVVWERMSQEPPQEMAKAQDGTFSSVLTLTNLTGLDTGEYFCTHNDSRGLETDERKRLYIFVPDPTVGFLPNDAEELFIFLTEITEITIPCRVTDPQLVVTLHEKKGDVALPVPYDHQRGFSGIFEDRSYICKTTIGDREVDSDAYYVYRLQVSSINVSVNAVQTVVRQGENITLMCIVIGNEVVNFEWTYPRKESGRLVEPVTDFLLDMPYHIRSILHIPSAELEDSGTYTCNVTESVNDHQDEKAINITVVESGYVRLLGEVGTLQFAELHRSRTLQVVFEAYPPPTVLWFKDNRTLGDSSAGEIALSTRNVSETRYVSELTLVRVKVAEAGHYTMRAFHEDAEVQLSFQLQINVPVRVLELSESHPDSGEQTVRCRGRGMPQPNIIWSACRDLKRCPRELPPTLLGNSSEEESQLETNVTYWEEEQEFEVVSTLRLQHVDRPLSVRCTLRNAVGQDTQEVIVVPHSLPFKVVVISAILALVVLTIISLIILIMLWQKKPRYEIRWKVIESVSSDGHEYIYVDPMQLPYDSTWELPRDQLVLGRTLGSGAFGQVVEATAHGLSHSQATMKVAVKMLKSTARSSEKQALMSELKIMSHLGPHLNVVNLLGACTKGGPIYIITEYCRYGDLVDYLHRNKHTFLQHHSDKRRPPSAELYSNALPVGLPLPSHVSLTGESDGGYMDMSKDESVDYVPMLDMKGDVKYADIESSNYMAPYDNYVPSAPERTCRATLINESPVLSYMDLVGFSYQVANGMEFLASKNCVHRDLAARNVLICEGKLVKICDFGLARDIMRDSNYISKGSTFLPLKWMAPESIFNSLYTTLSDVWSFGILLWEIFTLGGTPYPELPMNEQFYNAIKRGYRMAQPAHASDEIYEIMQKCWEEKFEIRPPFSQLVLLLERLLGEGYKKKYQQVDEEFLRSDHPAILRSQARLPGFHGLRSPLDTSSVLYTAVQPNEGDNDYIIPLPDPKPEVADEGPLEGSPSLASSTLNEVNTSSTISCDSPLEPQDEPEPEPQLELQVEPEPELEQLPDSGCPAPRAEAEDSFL

As to `O=C(O[C@H]1CN[C@H](C#Cc2cc3ncnc(Nc4ccc(OCc5cccc(F)c5)c(Cl)c4)c3s2)C1)N1CCOCC1`, the inhibition in [1] was 2.35%; in test [2], 7.9%; in [3], 14.3%; in test [4], 2.95%; in [5], 4.82%; in test [6], 8.66%. The inhibition in [7] stood at 9.57%; in [8] it was 8.32%; in test [9], 3.92%; in test [10], 1.59%; in [11] it was 5.35%; in test [12], 3.74%. Moreover, the inhibition in test [13] was 2.3%; in test [14], 12.3%; in test [15] it was 16.8%; in test [16] it was 2%; in [17] it was 10.6%; in [18] it was 2.92%. Also, the inhibition in test [19] stood at 6.95%; in test [20], 4.36%.

Regarding `Nc1nccc(-c2c(-c3ccc(F)cc3)ncn2C2CCNCC2)n1`, the inhibition in test [1] is 4.78% and 1.25%; in test [2] it was 1.26% and 2.55%; in [3], 32.6% and 7.91%; in [4] it was 3.48% and 2.03%; in test [5], 9.35% and 6.11%; in test [6] it was -2.56% and 3.91%. The inhibition in test [7] was 1.13% and 1.39%; in test [8] it was 4.62% and 3.92%; in [9], 19.5% and 6.51%; in test [10], 3.91% and 1.3%; in test [11] it was 32% and 25.6%; in test [12], 0.53% and 0.26%. For the same compound, the inhibition in test [13] is 1.84% and 3.88%; in [14], -6.28% and 0.77%; in test [15], -3.71% and 3.63%; in test [16] it was -0.37% and 2.86%; in [17], 14.1% and 4.3%; in test [18], 0.39% and 2.71%. Moreover, the inhibition in [19] is 9.24% and 2.58%; in [20], 0.26% and 3.84%.

For the compound `c1cnn2ncc(-c3ccnc(NCCCN4CCOCC4)n3)c2c1`, the inhibition in test [1] was 0.6%; in test [2] it was 5.5%; in [3] it was 6.66%; in test [4], 0.88%; in test [5], 3.59%; in test [6] it was 3.47%. Also, the inhibition in [7] was determined as 5.82%; in test [8], 3.16%; in test [9], 2.82%; in test [10] it was 0.52%; in [11], 4.61%; in test [12] it was 0.16%. Further, the inhibition in [13] was 0.39%; in test [14], 9.94%; in test [15], 6.44%; in test [16], 4.78%; in test [17], 0.87%; in test [18], 2.98%. The inhibition worked out at 2.2% in [19] and 6.04% in test [20].

Turning to `O=C(Nc1n[nH]c2nnc(-c3cccnc3)cc12)C1CC1`, the inhibition in test [1] is -0.99%; in [2], -0.04%; in test [3], 5.88%; in test [4] it was 2.16%; in test [5], 2.26%; in test [6], 1.36%. In addition, the inhibition in test [7] is 6.43%; in test [8], 1.61%; in test [9], 3.69%; in test [10] it was 1.07%; in test [11], 4.59%; in test [12], -0.62%. For the same compound, the inhibition in test [13] was -0.08%; in test [14] it was 1.2%; in test [15], 1.77%; in test [16], -1.02%; in test [17], 1.55%; in [18] it was 0.89%. In addition, the inhibition in test [19] turned out to be 1.74%; in [20], 1.5%.

As to `NS(=O)(=O)c1cccc(N/C=C2\C(=O)Nc3ccccc32)c1`, the inhibition was found to be 12.1% in [1]; 7.39% in test [2]; 26.2% in [3]; 4.57% in test [4]; 15.1% in [5]; 9.22% in test [6]. The inhibition was determined as 46.1% in [7]; 5.48% in [8]; 31.2% in [9]; 4.88% in test [10]; 22.3% in test [11]; 3.47% in [12]. Also, the inhibition in [13] was found to be 5.58%; in test [14], 14.1%; in [15], 27.4%; in test [16], 7.9%; in test [17], 30.6%; in [18], 11%. In addition, the inhibition in test [19] turned out to be 48.6%; in test [20], 10.1%.

As for `CS(=O)(=O)Nc1ccc(-c2cc(-c3ccccc3)cc(C(N)=O)c2N)cc1`, the inhibition is 5.45% in test [1]; 5.04% in [2]; 12.1% in test [3]; -0.88% in test [4]; 1.32% in [5]; 3.63% in test [6]. For the same compound, the inhibition is 9.21% in [7]; 3.05% in [8]; 5.7% in test [9]; 4% in test [10]; 9.4% in test [11]; -0.3% in test [12]. For the same compound, the inhibition is 1.63% in test [13]; 3.11% in test [14]; 8.02% in [15]; -0.09% in test [16]; 2.84% in [17]; 2.01% in test [18]. Also, the inhibition is 2.99% in test [19] and 4% in test [20].

For the compound `CCN1CCC(C(=O)Nc2n[nH]c3nnc(-c4cccc(F)c4F)cc23)CC1`, the inhibition in test [1] is 4.59%; in [2] it was 0.87%; in test [3], 3.69%; in test [4], 1.64%; in test [5], 2.59%; in test [6], 2.94%. For the same compound, the inhibition in [7] is 7.18%; in test [8], -0.48%; in test [9], 0.89%; in [10], 3.08%; in [11], 4.95%; in [12] it was 0.31%. Also, the inhibition in [13] is 1.25%; in test [14] it was -2.3%; in test [15], 1.39%; in [16], 2.54%; in test [17], -1.84%; in test [18], 4.84%. In addition, the inhibition worked out at 8.91% in test [19] and 3.29% in test [20].

In the case of `Cc1c2ccc(N(C)c3ccnc(Nc4cccc(S(N)(=O)=O)c4)n3)cc2nn1C`, the inhibition in [1] is 5.12%; in test [2], 63.5%; in [3], 86.5%; in test [4] it was 13.9%; in test [5], 57.9%; in [6] it was 77%. Besides, the inhibition stood at 96.5% in test [7]; 71.5% in test [8]; 92.5% in test [9]; 53.9% in test [10]; 79.2% in [11]; 10.4% in test [12]. Further, the inhibition in test [13] was found to be 46.1%; in test [14], 10.9%; in test [15], 39%; in [16], 44.6%; in [17], 77.5%; in test [18] it was 10.1%. The inhibition in [19] is 37.3%; in test [20], 60.6%.
